{"source": "PubChem BioAssay AID686978", "about": "(National Center for Advancing Translational Sciences (NCATS), 2013)", "note": "About 64,000 (15%) of roughly 420,000 compounds were called active. Not shown: some 27% with an inconclusive outcome. Calls follow the shape of the dose curve; as a rule, active = well fitted inhibition curve with a large enough effect; inconclusive = small, poorly fitted or top-dose-only effect; inactive = flat fitted curve, though single readings scatter. Only a sample is shown. Entries that show only a call come without a potency. Potency is read from the fitted curve at half-maximal effect."}
{"test": "qHTS for Inhibitors of human tyrosyl-DNA phosphodiesterase 1 (TDP1): qHTS in cells in absence of CPT; also: nearly all actives have a fitted effect of over 55% in size", "details": "DT40 Tdp1-/- hTDP1 cells, no CPT, ATP luminescence, 48 h; activity change, negative = growth inhibition: at 46.2 µM (top of the series)", "method_in_brief": "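DT40 Tdp1-/-;hTDP1 cells, no CPT (DMSO vehicle only), 400 cells/well; compounds pin-transferred; ≥48 hr, 37 °C; CellTiter-Glo 30 min RT dark, luminescence read.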"}
{"smiles": "COc1ccc(OCc2ccc(-c3nc(C#N)c(N4CCN(c5ccccc5)CC4)o3)o2)cc1", "Potency": "inactive"}
{"smiles": "COc1ccc(CCNC(=O)COc2ccc3c(c2)OCO3)cc1", "Potency": "inactive"}
{"smiles": "COc1ccc(-c2nnc(SCC(=O)Nc3ccccc3C)o2)cc1OC", "Potency": "inactive"}
{"smiles": "COC(=O)[C@H](C)NC(=O)Nc1ccc(OC(F)(F)F)cc1", "Potency": "inactive"}
{"smiles": "Cc1c(NC(=O)CSc2nnnn2-c2ccc(C(=O)O)cc2)c(=O)n(-c2ccccc2)n1C", "Potency": "inactive"}
{"smiles": "CCOCCc1nn2c(=O)cc(CSCC(=O)Nc3cccc(C)c3C)nc2s1", "Potency": "inactive"}
{"smiles": "CC(C)(C)NC(=O)/C(=C/c1cccnc1)NC(=O)c1ccco1", "Potency": "inactive"}
{"smiles": "CCOc1ccc(CN2CCN(Cc3ccc4cc(F)ccc4n3)CC2CCO)cc1", "note": "(configuration not stated)", "Potency": "25.9 µM (active)"}
{"smiles": "COc1c(C(=O)N2CCCC2)ccc2ccccc12", "Potency": "inactive"}
{"smiles": "O=C(CN1CCC(O)(c2cccc(C(F)(F)F)c2)CC1)NCCc1ccccc1", "Potency": "11.6 µM (active)"}
{"smiles": "COc1ccc(CCNCc2c(C(=O)O)c(C)n(Cc3cccc(C)c3)c2C)cc1OC", "Potency": "inactive"}
{"smiles": "Cc1nn(CC(=O)N2CCN(c3cccc(C(F)(F)F)c3)CC2)c(=O)c2cc3sccc3n12", "Potency": "inactive"}
{"smiles": "COc1ccccc1CCn1c(=O)c(-c2cn(C)c3ccccc23)nc2cncnc21", "Potency": "inactive"}
{"smiles": "CCCCN(CC(=O)NC(C)(C)C)C(=O)C(=O)Nc1ccc2c(c1)OCCO2", "Potency": "inactive"}
{"smiles": "COc1ccc(C(=O)N2CCCN(C)CC2)c(OC)c1", "Potency": "inactive"}
{"smiles": "Cn1nc(C(F)(F)F)c(-c2ccc(F)cc2)c1NC(=O)CSCC(=O)O", "Potency": "inactive"}
{"smiles": "CC(=O)C[C@@H](O)CC(=O)[C@H]1OC(=O)CCCCCCc2ccccc21", "Potency": "inactive"}
{"smiles": "O=C(NNS(=O)(=O)c1ccc(F)cc1)C1CCCCC1", "Potency": "inactive"}
{"smiles": "COc1cc(Cl)c(C)cc1NC(=O)[C@@H]1CCCN1C(=O)c1cccs1", "Potency": "inactive"}
{"smiles": "CCOC(=O)CSc1nnc(-c2ccco2)n1C", "Potency": "inactive"}
{"smiles": "C/C(=N\\NC(=S)NC(C)C)c1ccc(C(C)(C)C)cc1", "Potency": "20.6 µM (active)"}
{"smiles": "CCCC(=O)Nc1nc2ccc(NC(=O)c3c(F)c(F)c(OC)c(F)c3F)cc2s1", "Potency": "0.651 µM (active)"}
{"smiles": "CC(C)(C)S(=O)(=O)N1Cc2cc(CO)cc(CCO)c2[C@H]1CCO", "Potency": "inactive"}
{"smiles": "COc1ccc(OC)c(-n2nnc3c(sc4nc(C)c(Br)c(C)c43)c2=O)c1", "Potency": "inactive"}
{"smiles": "Cc1ccc(N2C(=O)C3C4C=CC(CC4)C3C2=O)cc1Cl", "note": "(configuration not stated)", "Potency": "inactive"}
{"smiles": "CCn1cc(C(=O)N2CC=C(c3ccccc3)CC2)c(=O)c2ccc(C)nc21", "Potency": "inactive"}
{"smiles": "Cc1cc(C(C)(C)C)n2nc(C)c(-c3ccccc3)c2n1", "Potency": "inactive"}
{"smiles": "O=C(Cc1c(F)cccc1Cl)N1CCN(C(=O)c2ccco2)CC1", "Potency": "inactive"}
{"smiles": "CC(C)Cn1c(SCC(=O)Nc2ccc(Cl)cc2F)nc(O)cc1=O", "Potency": "inactive"}
{"smiles": "COc1ccccc1NC(=O)/C=C/C(N)=O", "Potency": "2.91 µM (active)"}
{"smiles": "O=C1CN(C(=O)COC(=O)C2CC(=O)N(Cc3ccco3)C2)c2ccccc2N1", "note": "(configuration not stated)", "Potency": "inactive"}
{"smiles": "COc1ccc(CN2CC(C(=O)NCCc3ccc(Cl)cc3)CC2=O)cc1", "note": "(configuration not stated)", "Potency": "inactive"}
{"smiles": "O=C(COC(=O)c1ccccc1OCCOc1ccccc1)Nc1cccc(Br)c1", "Potency": "inactive"}
{"smiles": "COC(=O)c1c(NC(=O)c2ccc(Cl)c(Cl)c2)sc2c1CCCC2", "Potency": "inactive"}
{"smiles": "C=C(Cl)COC(=O)C1C2C=CC(C2)C1C(=O)O", "note": "(configuration not stated)", "Potency": "inactive"}
{"smiles": "CCOC(=O)c1c(C(C#N)C#N)cc(C)nc1C", "Potency": "inactive"}
{"smiles": "C/C=C/C=C/C(=O)O", "Potency": "inactive"}
{"smiles": "Cc1noc(COc2ccccc2OCc2onc(C)c2Cl)c1Cl", "Potency": "inactive"}
{"smiles": "Cc1ccc(-c2cccc([C@H]3[C@@H]4C=CC[C@@H](C)[C@@H]4C(=O)N3Cc3ccccc3)c2)cc1", "Potency": "20.6 µM (active)"}
{"smiles": "Cc1ccc(C)n1-c1ccncc1", "Potency": "inactive"}
{"smiles": "COC(=O)c1ccc(N(CC(=O)NC2CCCC2)C(=O)CNC(=O)c2ccco2)cc1", "Potency": "inactive"}
{"smiles": "CCOc1ccc(CCN2C(=O)C(=O)N([C@@H](Cc3ccc(O)cc3)CN3CCC[C@H]3CN3C(=O)C(=O)NC[C@@H]3CC(C)C)C[C@@H]2Cc2ccccc2)cc1", "Potency": "inactive"}
{"smiles": "CC(C)CCOc1ccc(C(=O)C[N+]2(C)CCOCC2)cc1", "Potency": "18.4 µM (active)"}
{"smiles": "CCCOC(=O)CC1C(=O)NCCN1Cc1ccc(F)cc1", "note": "(configuration not stated)", "Potency": "inactive"}
{"smiles": "Cc1noc(C)c1S(=O)(=O)N(C)C[C@H]1Oc2c(NC(=O)Nc3ccc4c(c3)OCO4)cccc2C(=O)N([C@H](C)CO)C[C@@H]1C", "Potency": "inactive"}
{"smiles": "Cc1ccc(Cl)cc1NC(=O)NC1COc2ccccc2C1", "note": "(configuration not stated)", "Potency": "inactive"}
{"smiles": "CC(C)(C)C(=O)CSc1ccc(S(=O)(=O)N2CCCC2)cn1", "Potency": "inactive"}
{"smiles": "COCCNC(=O)c1ccc2c(c1)ncn2-c1ccc(C)c(Cl)c1", "Potency": "14.6 µM (active)"}
{"smiles": "CCN(CC)c1ccc2c(Nc3ccccc3)c(C=O)c(=O)oc2c1", "Potency": "inactive"}
{"smiles": "CCc1nc(SCC(=O)Nc2ccccc2OC)n[nH]1", "Potency": "inactive"}
{"smiles": "O=C(Nc1ccccc1)Nc1ccccc1C(=O)NCc1ccco1", "Potency": "inactive"}
{"smiles": "COc1cc(F)ccc1-c1cc(C(=O)NCC2CCCCC2)[nH]n1", "Potency": "inactive"}
{"smiles": "COc1cccc(CNS(=O)(=O)c2cc3c(cc2C)n(C)c(=O)c(=O)n3C)c1", "Potency": "inactive"}
{"smiles": "CC(=O)c1cnc(SCCN2C(=O)c3ccccc3C2=O)nc1C", "Potency": "inactive"}
{"smiles": "COc1ccccc1NC(=O)CCC(=O)OC(C)C(=O)c1ccccc1", "note": "(configuration not stated)", "Potency": "inactive"}
{"smiles": "Cc1ccccc1-n1nc(SCC(=O)O)sc1=S", "Potency": "inactive"}
{"smiles": "COc1cc2c(cc1OC)CN(C(=O)c1cc(=O)c3ccccc3o1)CC2", "Potency": "3.26 µM (active)"}
{"smiles": "Cc1c(N=Nc2ccc(N(C)C)cc2)c(=O)n(-c2ccccc2)n1C", "Potency": "inactive"}
{"smiles": "CCOC(=O)c1c(C)[nH]c2c1-c1ccccc1C(=O)C2=O", "Potency": "0.651 µM (active)"}
{"smiles": "COc1ccc(NC(=O)CN2CCN(S(=O)(=O)c3ccc(F)cc3)CC2)cc1Cl", "Potency": "inactive"}
{"smiles": "Cc1ccc(S(=O)(=O)NNC(=S)NC(C)(C)C)cc1", "Potency": "inactive"}
{"smiles": "Cc1nc(N2CCOCC2)c2c(C)c(C(=O)Nc3ccc(C(F)(F)F)cc3)sc2n1", "Potency": "18.4 µM (active)"}
{"smiles": "Cc1c(NC(=O)C(=O)N/N=C/c2cccs2)c(=O)n(-c2ccccc2)n1C", "Potency": "inactive"}
{"smiles": "CCOC(=O)N1CCN(C(=O)CSc2nc(=O)n3cccc(C)c3n2)CC1", "Potency": "inactive"}
{"smiles": "CC(C)=CCC/C(C)=C/CC/C(C)=C/CC/C(C)=C/CO", "Potency": "inactive"}
{"smiles": "Cc1sc2nc(CC(N)=O)[nH]c(=O)c2c1-c1ccccc1", "Potency": "inactive"}
{"smiles": "Cc1cc(C)cc(N(CCC#N)C(=O)CN2C(=O)NC3(CCCC3)C2=O)c1", "Potency": "inactive"}
